Whole data set: some 33,000 sequences, median “normalized occupancy” near 0.075, cut for the highest 2% near 0.095. This excerpt belongs to a sample that is enriched for the highest values.

MaxL homodimer, sequence (P61244 whole entry): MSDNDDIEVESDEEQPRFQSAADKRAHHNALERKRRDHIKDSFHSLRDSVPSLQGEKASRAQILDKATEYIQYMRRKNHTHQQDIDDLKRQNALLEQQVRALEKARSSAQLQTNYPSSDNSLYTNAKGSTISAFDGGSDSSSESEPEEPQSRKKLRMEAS

This test deals with MaxL homodimer (Homo sapiens, UniProt P61244 1-160). Description: universal protein-binding microarray (PBM); PBS-based mixture, 10 nM His-tagged protein dimer, 2% milk, 200 ng/uL BSA, 50 ng/uL salmon testes DNA, 0.02% TX-100; detection with Alexa 488 anti-His antibody;; high values mean tight binding. To be noted: protein: recombinant; tags: C-terminal His-tag (pET21a); chain copies: 2; dsDNA, one strand shown. Put shortly:
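A His-tagged protein dimer at 10 nM was incubated on Agilent 4 x 44 K arrays of the 'all 10-mer' universal design, then labelled with 10 ng/μL fluorophore-conjugated anti-His antibody and scanned on a GenePix 4400A. A fluorescence intensity was assigned to each 8-mer. Binding occupancy is each such intensity normalised to that of the highest-ranked one.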
As to ATGTGAGG, the binding signal was 0.0857 normalized occupancy.

Take ATGTGAGA: the binding signal was 0.0969 normalized occupancy.

As for AGTTCTAA, the binding signal is 0.0746 normalized occupancy.

ATACGAGG: the binding signal was 0.084 normalized occupancy.

Regarding AGTAAAAA, the binding signal worked out at 0.0773 normalized occupancy.

For the sequence CACGTTAC, the binding signal was 0.115 normalized occupancy.

Take CGTGCTCC: the binding signal came to 0.085 normalized occupancy.

With AAACATGC, the binding signal is 0.0937 normalized occupancy.

CGTGTGCA: the binding signal turned out to be 0.0981 normalized occupancy.

Consider ACAACACC, for which the binding signal stood at 0.0812 normalized occupancy.

For CATACGCG, the binding signal was determined as 0.0762 normalized occupancy.

In the case of CTATGCAC, the binding signal was determined as 0.0874 normalized occupancy.

AGGCAGTA: the binding signal is 0.0728 normalized occupancy.

On to CGTGGTTC, for which the binding signal was 0.0858 normalized occupancy.

For CGATATGC, the binding signal amounted to 0.0806 normalized occupancy.

Regarding AGGCACAT, the binding signal turned out to be 0.098 normalized occupancy.

As for ATGGCACG, the binding signal was 0.0985 normalized occupancy.

With CAAGTGGC, the binding signal was found to be 0.0744 normalized occupancy.

On to ACCACATC, for which the binding signal stood at 0.0807 normalized occupancy.

Consider ACATGGCG, for which the binding signal amounted to 0.098 normalized occupancy.

With CTCAAGTC, the binding signal worked out at 0.0771 normalized occupancy.

With ACGAGAGG, the binding signal is 0.0776 normalized occupancy.

As to AATCGTTA, the binding signal was determined as 0.0761 normalized occupancy.

Take GACGCGAC: the binding signal turned out to be 0.0735 normalized occupancy.

Consider GAGTGTAC, for which the binding signal came to 0.0756 normalized occupancy.

Turning to CTATAGTA, the binding signal was 0.0737 normalized occupancy.

TGGGTCAA: the binding signal came out at 0.0772 normalized occupancy.

Take AGACTTGG: the binding signal amounted to 0.0722 normalized occupancy.

Consider GCACGAGC, for which the binding signal came out at 0.085 normalized occupancy.

AAACGTCG: the binding signal turned out to be 0.0737 normalized occupancy.

On to CCACGAGC, for which the binding signal worked out at 0.0889 normalized occupancy.

Take ATACATGG: the binding signal came out at 0.0876 normalized occupancy.

Regarding CAGCGTCA, the binding signal amounted to 0.0719 normalized occupancy.

ACACCTGA: the binding signal was 0.0871 normalized occupancy.

As for CCTAGTGC, the binding signal stood at 0.0733 normalized occupancy.

For CAATGTGG, the binding signal came out at 0.097 normalized occupancy.

For AGGTGATA, the binding signal was 0.0839 normalized occupancy.

As to GTGCCCTA, the binding signal was 0.0772 normalized occupancy.

On to AGATGTAC, for which the binding signal turned out to be 0.0766 normalized occupancy.

AATGCATG: the binding signal is 0.1 normalized occupancy.

Consider GTGCTGGA, for which the binding signal amounted to 0.0813 normalized occupancy.

For the sequence ACACGCGA, the binding signal was determined as 0.116 normalized occupancy.

For the sequence ACAAATGT, the binding signal was 0.079 normalized occupancy.

Consider CGCGTGGA, for which the binding signal is 0.147 normalized occupancy.

Turning to AGCGTGAT, the binding signal came to 0.1 normalized occupancy.

As to GGTGGTAA, the binding signal is 0.0793 normalized occupancy.

With AATGCGCG, the binding signal was determined as 0.0754 normalized occupancy.

For the sequence AAATGACC, the binding signal was 0.0764 normalized occupancy.

As for CACATGCC, the binding signal was found to be 0.134 normalized occupancy.

With GACATGTC, the binding signal was 0.0872 normalized occupancy.

As for CCATTCGC, the binding signal was found to be 0.0743 normalized occupancy.

Regarding CCCATGTA, the binding signal stood at 0.0872 normalized occupancy.

Turning to ACGATTTC, the binding signal was 0.0741 normalized occupancy.

Regarding ACATGTAC, the binding signal turned out to be 0.0958 normalized occupancy.

For GACGTGGA, the binding signal was 0.087 normalized occupancy.

For the sequence AATTATCG, the binding signal came out at 0.0772 normalized occupancy.

As to CAGGTGGA, the binding signal is 0.0861 normalized occupancy.

Turning to ACTAAGAC, the binding signal is 0.0733 normalized occupancy.

As to ACACCACC, the binding signal stood at 0.086 normalized occupancy.

For the sequence AGTCGTAT, the binding signal came to 0.0756 normalized occupancy.

Consider ATGTACAA, for which the binding signal came to 0.0815 normalized occupancy.

Turning to ACGTCTTG, the binding signal stood at 0.0724 normalized occupancy.

For ACGGCATC, the binding signal was found to be 0.0761 normalized occupancy.

On to TATTCCGA, for which the binding signal came to 0.072 normalized occupancy.

Consider GCATGGCC, for which the binding signal came to 0.0963 normalized occupancy.

As for CCGTGGAA, the binding signal was 0.0755 normalized occupancy.

As to AGTGGGTG, the binding signal came to 0.0863 normalized occupancy.

As for AATCACGA, the binding signal is 0.0856 normalized occupancy.

Regarding CACGCCTC, the binding signal was 0.0974 normalized occupancy.

Turning to CTACTAGA, the binding signal was found to be 0.0787 normalized occupancy.

In the case of AACTCCAG, the binding signal amounted to 0.0726 normalized occupancy.

With GCAGCACA, the binding signal stood at 0.0778 normalized occupancy.

As to ATAACATC, the binding signal was 0.0807 normalized occupancy.

Take ACGCGTCC: the binding signal stood at 0.0815 normalized occupancy.

Turning to GGGCGTTA, the binding signal is 0.0774 normalized occupancy.

Take CACGTGCG: the binding signal worked out at 0.641 normalized occupancy.

Regarding CCCATGAG, the binding signal came to 0.0921 normalized occupancy.

As for ACGGCGTA, the binding signal was found to be 0.0728 normalized occupancy.

For TACGTGAA, the binding signal worked out at 0.0794 normalized occupancy.

As to ACCACCTG, the binding signal is 0.106 normalized occupancy.

For AGCATTTC, the binding signal is 0.0792 normalized occupancy.

With GTTCTCCA, the binding signal turned out to be 0.0767 normalized occupancy.

Regarding AAAGCAGT, the binding signal is 0.0719 normalized occupancy.

As for ATGTAGTG, the binding signal was 0.0796 normalized occupancy.

With GAACGCTA, the binding signal was found to be 0.0771 normalized occupancy.

On to ACATCGTA, for which the binding signal turned out to be 0.0832 normalized occupancy.

As to AAACGCGG, the binding signal turned out to be 0.0761 normalized occupancy.

Regarding CAGAAGAC, the binding signal was found to be 0.0718 normalized occupancy.

CACGAGCC: the binding signal worked out at 0.0812 normalized occupancy.

As to AATGGTTA, the binding signal came to 0.0807 normalized occupancy.

Take ACCCCATC: the binding signal stood at 0.0823 normalized occupancy.

CCATAGCC: the binding signal was found to be 0.0762 normalized occupancy.

As to ATCGTGTG, the binding signal worked out at 0.0889 normalized occupancy.

Regarding CACGAGTA, the binding signal is 0.103 normalized occupancy.

On to CTACACAC, for which the binding signal was determined as 0.093 normalized occupancy.

As to ACGGTAGA, the binding signal was 0.0739 normalized occupancy.

ATTGAACG: the binding signal turned out to be 0.082 normalized occupancy.

With CACGATGG, the binding signal was 0.0884 normalized occupancy.

Regarding AGCATGTA, the binding signal worked out at 0.106 normalized occupancy.

Regarding GACGCGAA, the binding signal was 0.0735 normalized occupancy.

As to GGACGGCA, the binding signal came out at 0.0718 normalized occupancy.

Take AAGCCATC: the binding signal was 0.0756 normalized occupancy.

For the sequence AAGTGATG, the binding signal came out at 0.0756 normalized occupancy.

Take CCACCTGG: the binding signal was 0.105 normalized occupancy.

On to CATACACC, for which the binding signal was determined as 0.0901 normalized occupancy.

Regarding CTCGTGTA, the binding signal was found to be 0.103 normalized occupancy.

AGATGCTA: the binding signal stood at 0.0746 normalized occupancy.

With CTCCACGC, the binding signal came out at 0.101 normalized occupancy.

On to CACATATG, for which the binding signal was determined as 0.095 normalized occupancy.

Consider GAATGCAC, for which the binding signal came out at 0.0772 normalized occupancy.

The values are drawn from article PMC4242493, “Sequence specificity incompletely defines the genome-wide occupancy of Myc”.
